# Results taken from ChEMBL document CHEMBL4513160, “CO-ADD screening of MMV (CH) - Small Polar Library”.
# Hit rate of the full screen: of about 21,000 compounds, fewer than 10 showed an effect of 50% or more. A selection follows. Entries with a potency or affinity are not part of this list.
# System: Acinetobacter baumannii
# Settings: Concentration 300 ug.mL-1; ASSAY_TEST Inhibition of Bacterial Growth; detection method Absorption (OD600); MEDIA CAMHB; plate type 384well; NBS; CORNING #3640; time 18 hr
row,SMILES,Inhibition
1,NS(=O)(=O)N1CCCNCC1,17.02%
2,CCN(CC)C(=O)NCC[S+]([O-])C(C)(C)C (stereo not given),4.98%
3,CN(CCc1ccc(Br)cc1)C(=O)CCCN,4.12%
4,CNC(=O)c1c(C)cccc1NCCCOC,4.81%
5,COc1ccc(OCCCC(=O)NCCN(C)C)cc1,9.28%
6,COCCN1CCCN(C(=O)C(C)C)CC1,-1.05%
7,O=C1CN(C(=O)c2ccn(-c3ccccc3)n2)CCN1,1.11%
8,NC1CCN(CC(=O)N2CCOCC2)CC1,3.07%
9,CC(O)(CN)C(F)(F)F (stereo not given),-3.1%
10,CC(N)CCNS(=O)(=O)c1ccccc1 (stereo not given),10.98%
11,NCC(=O)NCc1ccncc1,9.5%
12,O=C(Nc1cccc(CN2CCCC2=O)c1)C1CC1,1.2%
13,CC(C)CCNC(=O)CCn1cc(Br)ccc1=O,8.21%
14,COc1ccc(C(=O)NCC2(C)COC2)c(F)c1F,4.61%
15,CO[C@@H]1CN[C@@H](c2nc(C)no2)C1,-0.59%
16,COCc1cccc(-c2nc(C3CCOC3)no2)n1 (stereo not given),9.25%
17,Cc1cc(=O)cc(C(=O)N2CCCC(C)(C#N)C2)o1 (stereo not given),0.52%
18,CN(CCCS(C)(=O)=O)CC1CCN(CCO)CC1,0.5%
19,O=C(c1cncc(F)c1)N1CC(N2CCCCC2)C1,2.2%
20,CN(CC1CCOCC1)C(=O)NCc1ccco1,4.16%
21,Cn1ccnc1CN(Cc1ccc(CO)o1)C1CC1,10.44%
22,Cc1nc(C(C)(C)N)sc1C,11.05%

row,SMILES,Inhibition
1,Nc1nc(CCCNC(=O)Cc2ccsc2)cs1,10.16%
2,Cn1nnnc1SCc1cc(Cl)c2c(c1)OCCO2,3.66%
3,O=S(=O)(c1ccco1)N1CCOCc2ccccc21,6.19%
4,N#Cc1ccc(OCC(O)CN2CCSCC2)cc1 (stereo not given),10.14%
5,Cc1cccc(C2NCCNC2=O)c1 (stereo not given),12.66%
6,COCCN(Cc1cnn(C)c1)C(=O)C1CCNC1 (stereo not given),2.42%
7,CN1CCN(C(C)(C)CNC(=O)Nc2cn[nH]c2)CC1,-0.91%
8,O=C(NCCCOC(F)F)NCc1ccc(Br)o1,3.72%
9,O=C(NC1CCCOc2ccc(F)cc21)c1c[nH]nn1 (stereo not given),8.95%
10,COC(=O)CN1CCN(C(=O)N(C)C)CC1,20.07%
11,COc1ccc(SCC(=O)NC2CCN(C)CC2)cc1,2.47%
12,COCCN(C)C[C@@H]1CN(C(=O)C2CCC2)C[C@@H]1CO,6.32%
13,CN(CCS(=O)(=O)c1ccc(Cl)cc1)CC(=O)N(C)C,-3.7%
14,CSCC(=O)NC1CCCC1,5.49%
15,CCS(=O)(=O)NCCCNS(=O)(=O)c1ccc(C)cc1,0.89%
16,COc1ccc(Cl)cc1NC(=O)NC1CCS(=O)(=O)C1 (stereo not given),6.86%
17,O=C(Nc1ccc(NC(=O)C2CC2)nc1)c1ccsc1,12.11%
18,COCCOCC(=O)N(C)C(C)c1ccncn1 (stereo not given),0.44%
19,CCN(C(=O)CN1CCNC(=O)C1)c1ccc(F)cc1,7.47%
20,CNC[C@@H]1C[C@@H](O)CN1,4.99%
21,CC(C)c1noc(CN2CCSCC2)n1,17.17%
22,Cc1ccc(C(CN)N2CCOCC2)o1 (stereo not given),1.38%

row,SMILES,Inhibition
1,CCc1nc(CNCC2CCN(CCO)CC2)no1,11.72%
2,CCN(CC)C(C)CNC(=O)c1csc(NC(C)=O)n1 (stereo not given),5.75%
3,COCC(=O)Nc1ccc(-n2cccn2)nc1,-2.46%
4,CCC(C)(CO)NC(=O)c1sc(COC)nc1C (stereo not given),6.56%
5,CCC(N)C(=O)N1CCOCC1 (stereo not given),3.92%
6,CC[C@H](N)C(=O)N1CC(Oc2c(C)cccc2C)C1,6.21%
7,O=C(NC1CCCOC1)c1ccc2c(c1)OCCO2 (stereo not given),9.3%
8,CCCN1CCC(N2CCC(C(N)=O)CC2)CC1,-0.38%
9,NC1CCN(Cc2ccc(F)c(F)c2)CC1,10.51%
10,COc1cn(-c2ccccc2)nc1C(=O)NCC(C)C,12.56%
11,c1cncc(N2CCCCC2)c1,8.5%
12,Cc1cc(CN)n(C)n1,8.01%
13,Cc1nc(CC(=O)NCC(C)n2ccnc2)cs1 (stereo not given),5.87%
14,CCc1noc(C(C)NC(=O)c2cccnc2C)n1 (stereo not given),6.44%
15,COc1c(F)cccc1CN1C[C@H](O)[C@@H](N(C)C)C1,9.85%
16,CC(C)(C)OC(=O)c1ncccc1N,5.28%
17,CCC(=O)c1ccc(CN)cc1,12.11%
18,CSCC(=O)Nc1ccc(C(=O)NCC(F)(F)F)cc1,10.77%
19,CC(=O)N1CCN(CCNC(=O)c2cc(Br)c[nH]2)CC1,4.86%
20,CNC(=O)C(C)(C)Oc1cccc(Cl)c1,6.59%
21,O=C(C1CCC1)N(Cc1ccccn1)C1CC1,0.99%
22,Cc1nccn1CC(=O)Nc1ccnn1C,1.95%

row,SMILES,Inhibition
1,CN(C)c1cc(CN)ccn1,11.49%
2,CCn1nc(C)cc1C(=O)NCCCc1cccnc1,7.13%
3,O=C1CC(C(=O)N2CCCC3(CCCCC3)C2)CCN1 (stereo not given),7.27%
4,CCN(C)CCNC(=O)c1ccncc1I,5.97%
5,O=C(c1ccco1)N1C[C@H](O)[C@@H](N2CCCCC2)C1,9.48%
6,CNC(=O)c1cnc(OCC(F)(F)F)c(Cl)c1,1.45%
7,CC(=O)N(C1CC1)C(C)c1ccccn1 (stereo not given),3.11%
8,O=C1NCCCCC1NS(=O)(=O)N1CCOCC1 (stereo not given),3.3%
9,CCn1cc(NC(=O)C(C)n2cccn2)cn1 (stereo not given),0.68%
10,CN(c1cccc(C(N)=O)c1)S(=O)(=O)c1ccccc1,7.68%
11,COc1cccc(NC(=O)NCC2CCN(C)CC2)c1,9.08%
12,Cc1cnccc1CN,5.52%
13,CN(Cc1nc(-c2ccc(F)cc2)cs1)CC(O)CO (stereo not given),8.94%
14,CC(C)CN1CC(CN)OC1=O (stereo not given),2.13%
15,O=C(CCN1CCc2[nH]cnc2C1)NCc1cccs1,-3.55%
16,CCNS(=O)(=O)C1CCN(Cc2cc(F)cc(F)c2)C1 (stereo not given),-0.23%
17,C1CC(C2CCOC2)CCN1 (stereo not given),9.96%
18,CCS(=O)(=O)CCN(C)CCOc1cccc(C#N)c1,3.26%
19,CC(N)c1nc2ccccc2n1C (stereo not given),-1.51%
